Test results published in PubChem BioAssay (NCATS).
Records with an inconclusive call do not appear. Activity calls are given as the source filed them. Unless noted, calls come from the whole dose curve; as a rule, active = well fitted cell-killing curve with a large enough effect; inconclusive = small, poorly fitted or top-dose-only effect, or effect the other way; inactive = no such curve, though single readings can be large or run the other way.

Legend:
[1] = Quantitative High-Throughput drug screen in 47 multiple myeloma cell lines against the NCATS MIPE library collection: KMS34_JCRB cell viability assay (AID 1918985); note: nearly all actives have a fitted effect of over 40% in size; note: potency is the fitted concentration of half-maximal effect
Procedure, shortened: (§1)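 Readout: median RLU from CellTiter-Glo after 5 min at room temperature. Preceding step was 48 h drug treatment of 500 cells/well at 37 °C, 5% CO2, with DMSO-only and media-only control wells.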

[2] = Quantitative High-Throughput drug screen in 47 multiple myeloma cell lines against the NCATS MIPE library collection: OCIMY5_PLB cell viability assay (AID 1918988); note: nearly all actives have a fitted effect of over 65% in size; note: potency is the fitted concentration of half-maximal effect
Procedure, shortened: as §1

[3] = Quantitative High-Throughput drug screen in 47 multiple myeloma cell lines against the NCATS MIPE library collection: OPM1_PLB cell viability assay (AID 1918989); note: nearly all actives have a fitted effect of over 40% in size; note: potency is the fitted concentration of half-maximal effect
Procedure, shortened: as §1

[4] = Quantitative High-Throughput drug screen in 47 multiple myeloma cell lines against the NCATS MIPE library collection: XG1_PLB cell viability assay (AID 1919866); note: nearly all actives have a fitted effect of over 35% in size; note: potency is the fitted concentration of half-maximal effect
Procedure, shortened: as §1

[5] = Quantitative High-Throughput drug screen in 47 multiple myeloma cell lines against the NCATS MIPE library collection: VP6_DJ cell viability assay (AID 1919867); note: nearly all actives have a fitted effect of over 40% in size; note: potency is the fitted concentration of half-maximal effect
Procedure, shortened: as §1

[6] = Quantitative High-Throughput drug screen in 47 multiple myeloma cell lines against the NCATS MIPE library collection: UTMC2_PLB cell viability assay (AID 1919868); settings: CellTiter-Glo ATP luminescence, 48 h; viability (% of DMSO control): at 45.8 µM (top of the series) unless noted; note: nearly all actives have a fitted effect of over 55% in size; note: potency is the fitted concentration of half-maximal effect;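 for viability (% of DMSO control): 100% = DMSO-only wells and 0% = media-only wells without cells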
Procedure, shortened: as §1

[7] = Quantitative High-Throughput drug screen in 47 multiple myeloma cell lines against the NCATS MIPE library collection: PE2_PLB cell viability assay (AID 1919869); note: nearly all actives have a fitted effect of over 35% in size; note: potency is the fitted concentration of half-maximal effect
Procedure, shortened: as §1

[8] = Quantitative High-Throughput drug screen in 47 multiple myeloma cell lines against the NCATS MIPE library collection: PCM6_Riken cell viability assay (AID 1919870); note: nearly all actives have a fitted effect of over 30% in size; note: potency is the fitted concentration of half-maximal effect
Procedure, shortened: as §1

[9] = Quantitative High-Throughput drug screen in 47 multiple myeloma cell lines against the NCATS MIPE library collection: KMS11_JCRBsus cell viability assay (AID 1919873); note: nearly all actives have a fitted effect of over 50% in size; note: potency is the fitted concentration of half-maximal effect
Procedure, shortened: as §1

[10] = Quantitative High-Throughput drug screen in 47 multiple myeloma cell lines against the NCATS MIPE library collection: KMS28BM_JCRB cell viability assay (AID 1919874); note: nearly all actives have a fitted effect of over 35% in size; note: potency is the fitted concentration of half-maximal effect
Procedure, shortened: as §1

[11] = qHTS for identification of novel therapeutic agents for treatment of microphthalmiaassociated transcription factor (MiT) renal cell carcinoma (RCC) (AID 1963991; calls by dose curve; note: potency is the fitted concentration of half-maximal effect); settings: CellTiter-Glo, 48 h; for z-score: stronger effect = lower value
Procedure, shortened: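 Viability of three TFE3-fusion renal carcinoma lines measured by CellTiter-Glo after 48 h treatment with each of 1912 compounds at 11 concentrations. Responses scaled between DMSO (100%) and empty wells (0%) before curve fitting.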

[12] = Quantitative High-Throughput drug screen in 47 multiple myeloma cell lines against the NCATS MIPE library collection: SKMM1_PLB cell viability assay (AID 1919863); settings: SKMM1 myeloma viability, CellTiter-Glo ATP, 48 h; viability: stronger effect = lower value; note: nearly all actives have a fitted effect of over 35% in size; note: potency is the fitted concentration of half-maximal effect
Procedure, shortened: as §1

[13] = Quantitative High-Throughput drug screen in 47 multiple myeloma cell lines against the NCATS MIPE library collection: XG6_PLB cell viability assay (AID 1919865); note: nearly all actives have a fitted effect of over 40% in size; note: potency is the fitted concentration of half-maximal effect
Procedure, shortened: as §1

[14] = Quantitative High-Throughput drug screen in 47 multiple myeloma cell lines against the NCATS MIPE library collection: RPMI8226_ATCC cell viability assay (AID 1919871); note: nearly all actives have a fitted effect of over 30% in size; note: potency is the fitted concentration of half-maximal effect
Procedure, shortened: as §1

[15] = qHTS drug screen for cell cycle checkpoint inhibitors in PARPi-resistant BRCA-mutant ovarian cancer cell lines. (AID 1963452; calls by dose curve); settings: PEO1/OlaR viability, CellTiter-Glo luminescence, 96 h, stronger effect = lower value
Procedure, shortened: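 PEO1, PEO4 and PEO1/OlaR ovarian cancer cells, 600 per well, exposed 96 h at 37C to a dilution series. Viability read by CellTiter-Glo luminescence, normalized to DMSO and empty wells; activity summarized as Z-AUC.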

[16] = Quantitative High-Throughput drug screen in 47 multiple myeloma cell lines against the NCATS MIPE library collection: U266_ATCC cell viability assay (AID 1919864); note: nearly all actives have a fitted effect of over 35% in size; note: potency is the fitted concentration of half-maximal effect;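 for viability (% of DMSO control): 0% = media-only wells without cells and 100% = DMSO-only wells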
Procedure, shortened: as §1

[17] = Quantitative High-Throughput drug screen in 47 multiple myeloma cell lines against the NCATS MIPE library collection: OPM2_DSMZ cell viability assay (AID 1919872); note: nearly all actives have a fitted effect of over 30% in size; note: potency is the fitted concentration of half-maximal effect
Procedure, shortened: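 qHTS of the MIPE 4.0 collection: 500 myeloma cells/well, 48 h drug exposure at 37C in 5% CO2, then CellTiter-Glo for 5 min at room temperature before luminescence reading.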

[18] = TFE3-RCC UOK109 viability, measured here: UOK109 Z-AUC
[19] = TFE3-RCC viability, measured here: UOK124 Z-AUC
[20] = TFE3-RCC viability, measured here: UOK145 Z-AUC
[21] = measured here: PEO1 parental Z-AUC

CC(O)C1C(=O)N2C(C(=O)O)=C(SC3CNC(C(=O)N(C)C)C3)C(C)C12 (stereo not given)
inactive: Potency [1] | Potency [2] | Potency [3] | Potency [4] | Potency [6] | Potency [7] | Potency [8] | Potency [9] | Potency [10]
0.637: z-score [11, 20]
0.116: z-score [11, 19]
0.648: z-score [11, 18]
active: Potency [5] 2.64 µM

CC1COC2(CCN(c3nc(=O)c4cc(C(F)(F)F)cc([N+](=O)[O-])c4s3)CC2)O1 (stereo not given)
0.861: Z-AUC ([15]; measured here: PEO4 Z-AUC)
inactive: Potency [1] | Potency [3] | viability [12] 134% | Potency [13] | Potency [4] | Potency [5] | Potency [6] | Potency [7] | Potency [8] | Potency [14] | Potency [9] | Potency [10] | Z-AUC [15] 0.328
0.189: Z-AUC [15, 21]

N#Cc1c(O)c2c(-c3ccc(-c4ccccc4O)cc3)csc2[nH]c1=O
0.657: z-score [11, 18]
inactive: Potency [1] | Potency [2] | Potency [16] | Potency [13] | Potency [4] | Potency [7] | Potency [14] | Potency [17] | Potency [9] | Z-AUC [15] 0.825
0.62: z-score [11, 20]
1.08: Z-AUC [15, 21]
0.453: z-score [11, 19]
1.07: Z-AUC ([15]; measured here: PEO4 Z-AUC)

COC(=O)c1ccc2c(C(=Nc3ccc(N(C)C(=O)CN4CCN(C)CC4)cc3)c3ccccc3)c(O)[nH]c2c1
active: Potency [1] 18.7 µM | Potency [2] 7.43 µM | Potency [3] 2.09 µM | Potency [12] 9.35 µM | Potency [16] 18.7 µM | Potency [4] 0.662 µM | Potency [6] 6.62 µM | Potency [7] 10.5 µM | Potency [8] 2.96 µM | Potency [14] 3.72 µM

CN(c1ncccc1CNc1nc(Nc2ccc3c(c2)CC(=O)N3)ncc1C(F)(F)F)S(C)(=O)=O
-0.665: Z-AUC ([15]; measured here: PEO4 Z-AUC)
active: Potency [1] 8.33 µM | Potency [2] 5.26 µM | Potency [3] 4.69 µM | Potency [12] 14.8 µM | Potency [16] 9.35 µM | Potency [4] 3.32 µM | Potency [5] 2.64 µM | Potency [6] 2.35 µM | Potency [7] 3.32 µM | Potency [8] 2.35 µM | Potency [14] 8.33 µM | Potency [17] 7.43 µM | Potency [9] 2.64 µM | Potency [10] 6.62 µM
-0.701: Z-AUC [15, 21]
inactive: Z-AUC [15] -0.236

CC(=O)Nc1sc2c(c1-c1nc3ccccc3s1)CNC2
active: Potency [1] 6.62 µM | Potency [2] 16.6 µM | Potency [12] 16.6 µM | Potency [16] 16.6 µM | Potency [13] 9.35 µM | Potency [4] 14.8 µM | Potency [7] 20.9 µM | Potency [8] 14.8 µM | Potency [14] 14.8 µM | Potency [9] 13.2 µM | Potency [10] 14.8 µM

CC(C)c1noc(N2CCC(COc3ccc(-c4ccc(S(C)(=O)=O)cc4)nc3)CC2)n1
0.324: z-score [11, 20]
inactive: Potency [1] | Potency [3] | Potency [16] | Potency [7] | Z-AUC [15] -0.00574
0.308: z-score [11, 19]
active: Potency [2] 8.33 µM | Potency [13] 3.72 µM | Potency [4] 2.64 µM | Potency [5] 7.43 µM | Potency [8] 4.69 µM | Potency [14] 7.43 µM | Potency [9] 1.18 µM
0.525: z-score [11, 18]
-0.198: Z-AUC [15, 21]
1.01: Z-AUC ([15]; measured here: PEO4 Z-AUC)

COc1cc(-c2nn(C3CCC(N4CCN(C(C)=O)CC4)CC3)c3ncnc(N)c23)ccc1NC(=O)c1cc2ccccc2n1C (stereo not given)
active: Potency [1] 6.62 µM | Potency [2] 1.87 µM | Potency [3] 2.64 µM | Potency [12] 14.8 µM | Potency [13] 1.66 µM | Potency [4] 0.332 µM | Potency [5] 6.62 µM | Potency [7] 2.96 µM | Potency [14] 18.7 µM | Potency [9] 4.18 µM | Potency [10] 3.32 µM
-0.0545: Z-AUC ([15]; measured here: PEO4 Z-AUC)
inactive: Z-AUC [15] -1.39
0.075: Z-AUC [15, 21]

COc1c(OCCCN2CCOCC2)ccc2c3n(c(=NC(=O)c4cnc(N)nc4)nc12)CCN3
-1.18: z-score [11, 18]
-0.708: Z-AUC ([15]; measured here: PEO4 Z-AUC)
active: Potency [1] 0.257 µM | Potency [2] 0.102 µM | Potency [12] 0.162 µM | Potency [16] 0.645 µM | Potency [4] 1.44 µM | Potency [6] 0.115 µM | Potency [7] 0.457 µM | Potency [14] 0.129 µM | Potency [17] 2.04 µM | Potency [9] 0.0323 µM | Potency [10] 0.115 µM | Potency ([11]; TFE3-RCC UOK109 viability, active = Z-AUC below -0.8 in all three lines) 0.0407 µM
-1.04: Z-AUC [15, 21]
-1.79: z-score [11, 20]
inactive: Z-AUC [15] -1.27
-2.73: z-score [11, 19]
